POLB inh: inhibitors of human DNA polymerase beta | Pol beta primer extension/strand displacement, fluorescence kinetic | Potency, µM (doses to about 114 µM), hits mostly inhibitors | 1.3% of 340,000 active | AID 485314
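Values derive from four-parameter Hill fits of normalized kinetic data: reads at 0 and 10 min following addition of 50 nM substrate to 10 nM Pol beta preincubated 15 min with compound.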
Pol kappa inh: DNA polymerase kappa (human) inhibition. purified Pol kappa, fluorescent DNA synthesis assay, 10 min. Potency, µM (top dose mostly 107 µM), usual class: inhibitors. Q9UBT6. 0.53% of 400,000 active
Target sequence (Q9UBT6 whole entry, looked up): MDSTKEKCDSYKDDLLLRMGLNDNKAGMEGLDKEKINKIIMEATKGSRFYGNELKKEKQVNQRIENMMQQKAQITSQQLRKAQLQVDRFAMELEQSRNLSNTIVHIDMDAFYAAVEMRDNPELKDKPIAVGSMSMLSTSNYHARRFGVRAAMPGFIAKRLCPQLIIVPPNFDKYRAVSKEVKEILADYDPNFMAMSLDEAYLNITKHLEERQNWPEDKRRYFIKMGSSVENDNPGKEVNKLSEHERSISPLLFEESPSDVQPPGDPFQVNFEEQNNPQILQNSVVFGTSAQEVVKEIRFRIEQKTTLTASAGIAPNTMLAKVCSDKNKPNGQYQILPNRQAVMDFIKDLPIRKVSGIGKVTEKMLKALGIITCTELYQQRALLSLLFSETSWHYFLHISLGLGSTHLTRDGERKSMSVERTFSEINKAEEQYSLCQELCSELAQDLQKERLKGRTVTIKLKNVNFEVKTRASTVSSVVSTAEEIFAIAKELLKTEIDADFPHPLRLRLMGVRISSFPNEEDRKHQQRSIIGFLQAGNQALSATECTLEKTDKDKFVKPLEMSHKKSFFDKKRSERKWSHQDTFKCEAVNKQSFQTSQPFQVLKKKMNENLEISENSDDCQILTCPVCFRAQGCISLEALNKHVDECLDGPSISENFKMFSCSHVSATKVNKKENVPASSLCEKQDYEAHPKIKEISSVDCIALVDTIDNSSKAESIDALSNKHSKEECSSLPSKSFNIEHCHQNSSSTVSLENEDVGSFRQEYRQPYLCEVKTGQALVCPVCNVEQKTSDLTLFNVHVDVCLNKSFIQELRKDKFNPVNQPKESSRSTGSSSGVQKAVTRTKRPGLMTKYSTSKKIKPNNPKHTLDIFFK
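Inhibition of 10 nM Pol kappa is measured by a fluorescent read-out at 0 and 10 min following addition of 50 nM substrate (final), with a 15-min room-temperature compound preincubation.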
POLI inh: inhibitors of human DNA polymerase iota | Q9UNA4 | Pol iota fluorescent replication assay, 10 min | Potency, µM (top dose mostly 115 µM), actives largely listed as inhibitors | 1% of 390,000 active | AID 588590
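Fluorescent replication assay read twice, at 0 min and 10 min after adding 50 nM (final) substrate. Enzyme (10 nM) and compounds were first incubated 15 min at room temperature; enzyme-free buffer wells were negative controls.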
WRN helicase inh-1: blocks human WRN helicase; Q14191; WRN helicase unwinding, fluorescent forked duplex, kinetic; Potency, µM (doses to about 114 µM), actives largely listed as inhibitors; 0.46% of 360,000 active; AID 651768; further: nearly all actives have a fitted effect of over 55% in size
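Primary qHTS, 1536-well format. 20 nM WRN + compound, 15 min RT; start with 100 nM forked fluorophore/quencher duplex, 2 mM ATP (final); kinetic read ex 525/em 598 nm.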
POLH inh: inhibitors of human DNA polymerase eta; 1.2% of 390,000 active; recombinant Pol eta, fluorescent DNA replication assay; AID 588591; Potency, µM (series often up to 114 µM), hits mostly inhibitors; Q9Y253
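Pol eta at 10 nM preincubated with compounds 15 min at room temperature; reaction started with fluorescent substrate (50 nM final) and read kinetically at 0 and 10 min.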
FEN1 inh: blocks human flap endonuclease 1; P39748; Recombinant FEN1 flap cleavage, fluorescence, 15 min; Potency, µM (series often up to 114 µM), usual class: inhibitors; 0.35% of 390,000 active; AID 588795; further: nearly all actives have a fitted effect of over 65% in size
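Steps: FEN1 (10 nM) dispensed; compound added by pin tool; 15 min at room temperature; substrate added to 50 nM final; reads at 0 min and 15 min; data normalized and fitted (four-parameter Hill).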
WRN helicase inh-2: confirmation of human WRN helicase inhibitors; shares compounds with WRN helicase inh-1; WRN helicase DNA unwinding, fluorescence kinetic; Potency, µM (highest dose often 57.1 µM), most hits filed as inhibitors; 63% of 610 active; AID 720497; further: nearly all actives have a fitted effect of over 65% in size
TO displacement: counter-screen for WRN helicase inhibitors: DNA binding. shares compounds with WRN helicase inh-1. thiazole orange DNA binding displacement, fluorescence. Potency, µM (doses to about 57.1 µM), most hits filed as inhibitors. 10% of 610 active;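 further: drop in dye fluorescence marks compound binding to DNA; nearly all actives have a fitted effect of over 60% in size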
BLM counter: counter-screen for WRN helicase inhibitors: human BLM helicase inhibition; shares compounds with WRN helicase inh-1; Recombinant BLM helicase DNA unwinding, red fluorescence; Potency, µM (doses to about 57.1 µM), actives largely listed as inhibitors; 60% of 610 active; AID 720503; further: nearly all actives have a fitted effect of over 60% in size
Hits are given with their value; . = inactive; ? = inconclusive; / = not tested or not shown; [ ] = dose if it differs, or a comment. Hits are enriched below; roughly 2.4% of the tested compounds scored in any of these assays. The call rests on the fitted dose curve; in most records, active means well fitted curve in the direction sought with a large enough effect; inconclusive means small, poorly fitted or top-dose-only effect, or another doubt; inactive means no such curve, though single readings can be large; an effect the other way counts as inactive or inconclusive.

SMILES	POLB inh	Pol kappa inh	POLI inh	WRN helicase inh-1	POLH inh	FEN1 inh	WRN helicase inh-2	TO displacement	BLM counter
NS(=O)(=O)c1ccc(-c2ccc(/C=N/NC(=O)c3ccc([N+](=O)[O-])cc3)o2)cc1	.	.	.	.	.	.	/	/	/
COc1ccc(CNC(=O)CN(c2ccc(C(C)C)cc2)S(=O)(=O)c2c(C)nn(C)c2C)cc1	.	.	.	/	.	.	/	/	/
CCCc1cc(CN2CCOCC2)c(O)c(CN2CCOCC2)c1O	/	.	.	18µM	.	.	.	.	.
CCc1ccc(S(=O)(=O)NCc2cccn2Cc2cccc(C)c2)cc1	?	.	.	/	.	.	/	/	/
COc1ccc(-c2cc(=O)c3c(O)cc(O)cc3o2)cc1	/	.	.	.	.	.	/	/	/
CN(C)c1ccc(/C=C2\Cc3ccccc3C2=O)cc1	/	.	.	/	/	.	/	/	/
O=C(c1ccc(CSc2nc3ccncc3n2Cc2ccccc2F)cc1)N1CCCCC1	.	.	.	/	.	.	/	/	/
CC(C)(C)n1ncc2c(=O)n(Cc3cccc(OC(F)(F)F)c3)cnc21	/	.	.	/	/	.	/	/	/
O=C(O)COc1ccccc1/C=N/NC(=O)c1cc(-c2ccc(Cl)cc2)nc2ccccc12	.	.	.	?	?	?	?	?	27.1µM
CCCCCOC(=O)c1ccccc1C(=O)O	.	.	.	.	.	.	/	/	/
Cn1c(=O)c2c(-c3ccccc3)n(-c3ccc(N)cc3)cc2n(C)c1=O	/	/	/	.	/	/	/	/	/
CN(C)c1ccc(CC(=O)N2CCCC(c3cc(C(=O)Nc4ccc(F)c(Cl)c4)no3)C2)cc1 (configuration not stated)	/	/	/	.	/	/	/	/	/
COc1ccc([N+](=O)[O-])c(S(=O)(=O)c2ccccc2)n1	.	.	14.1µM	31.6µM	.	.	?	.	.
N#C/C(=C/c1ccc(O)c(O)c1)c1nc2ccccc2[nH]1	?	10µM	?	35.5µM	3.16µM	?	6.07µM	.	8.57µM
CC(C)Cc1ccc(C(C)/C=C2/CCC(CN3CCCCC3)C2=O)cc1 (configuration not stated)	/	.	?	35.5µM	22.4µM	.	.	.	?
Cc1nn(CCc2nc(-c3ccco3)cs2)c2[nH]c(=O)cc(C(F)(F)F)c12	22.4µM	35.5µM	12.6µM	35.5µM	31.6µM	?	?	.	21.5µM
CN1CCN(C2=C(Cl)C(=O)c3ccccc3C2=O)CC1	/	.	6.31µM	?	3.55µM	?	?	.	3.41µM
COc1ccc(NC(=O)/C(Cl)=C(/Cl)S(=O)(=O)Cc2ccccc2)cn1	.	.	?	12µM	?	.	?	.	.
COc1ccc(OC)c(-n2c(=O)c3ccccc3c3ccccc3c2=O)c1	.	.	.	?	.	.	.	.	?
O=c1cc(-c2ccccc2O)oc2ccc3ccccc3c12	/	.[19.4 µM]	/	/	/	/	/	/	/
COc1ccc(S(=O)(=O)N2CCN(C(=O)c3ccccc3Cc3ccccc3)CC2)cc1OC	/	/	/	.	.	/	/	/	/
O=C1C2C(C(=O)N1Cc1ccco1)C1C=CC2C12CC2 (configuration not stated)	.	.	.	.	.	.	/	/	/
CCN(CC)c1ccc(N=C2C=CC(=O)C=C2NC(C)=O)cc1	/	?	44.7µM	17.8µM	.	?	.	.	.
COc1cc(/C=C2\C(=O)N(CCC#N)N=C2C)ccc1OCC(=O)Nc1ccccc1	.	.	?	?	.	?	?	.	17.1µM
Cc1cccc(S(=O)(=O)Nc2cccc(-c3ccc(N4CCCCC4)nn3)c2)c1	.	.	.	/	.	.	/	/	/
SMILES	POLB inh	Pol kappa inh	POLI inh	WRN helicase inh-1	POLH inh	FEN1 inh	WRN helicase inh-2	TO displacement	BLM counter
O=C1NC(=Nc2ccc(O)cc2)S/C1=C\C=C\c1ccco1	20µM	.	?	?	32µM	.	19µM	?	22µM
COc1ccccc1NC(=O)CSc1nc(O)cc(=O)[nH]1	.	.	?	.	.	.	/	/	/
Cc1ccc(OCC(=O)Nc2ccc(O)c(-c3nc4ccccc4o3)c2)cc1	.	.	.	.	.	.	/	/	/
COc1ccc(OC(C)C(=O)NCc2nc(-c3cccc(C)c3)no2)cc1 (configuration not stated)	.	.	.	/	.	.	/	/	/
C[C@H]1CN([C@@H](C)CO)C(=O)CCCn2nncc2CO[C@@H]1CN(C)Cc1ccc(Cl)c(Cl)c1	/	/	/	.	.	/	/	/	/
COc1ccc(OC)c(-c2nnc3n2N=C(c2ccc(OC)c(OC4CCOC4)c2)CS3)c1 (configuration not stated)	/	.	.	/	.	.	/	/	/
Cc1ccc(-n2nc(CO)c(C(=O)NCc3ccccn3)n2)cc1C	.	.	.	/	.	.	/	/	/
COc1ccc([N+](=O)[O-])c(S(=O)(=O)c2ccc(Cl)cc2)n1	.	.	?	15.8µM	.	.	?	.	.
CCOc1ccc(CCNC(=O)c2cc3cc4ccc(OC)cc4nc3s2)cc1OCC	.	.	.	/	.	.	/	/	/
Cc1ccc(S(=O)(=O)N2CCOCC2)cc1NC(=O)CSc1nc2ccccc2c(=O)n1Cc1ccccc1	.	.	.	.	.	.	/	/	/
O=C(Nc1ccccc1N1CCCCC1)c1cccc(Cl)c1	.	.	.	.	.	.	/	/	/
Cc1ccccc1CN1CCCN(CC(=O)Nc2c(C)cccc2C)S1(=O)=O	.	.	.	/	.	.	/	/	/
COc1cc(NC(=O)N2CCc3nc(Nc4cc(Cl)cc(Cl)c4)ncc3C2)cc(OC)c1OC	/	/	/	.	/	/	/	/	/
Cc1c(O)ccc(/C=N/Nc2nc(-c3cccnc3)nc3ccccc23)c1O	.	?	.	?	?	?	?	27.1µM	?
COc1ccc(Nc2nc(N)nc(CSc3nc4cc(OC)ccc4s3)n2)cc1	?	.	?	/	.	?	/	/	/
Nc1[nH]nc2nc3ccccc3cc12	.	.	.	.	.	.	/	/	/
CCCC(C)NC(=O)Cc1ccc(S(=O)(=O)N2CCOCC2)s1 (configuration not stated)	/	.	.	.	.	.	/	/	/
C[C@@H]1CN([C@H](C)CO)C(=O)CCCn2cc(nn2)CO[C@H]1CN(C)C(=O)Nc1cccc2ccccc12	/	/	/	.	.	/	/	/	/
CCc1cc(=O)oc2cc(C)c(CN3CCCCC3)c(O)c12	8.91µM	17.8µM	7.94µM	25.1µM	14.1µM	50.1µM	?	.	?

Compound activity: PubChem, National Center for Advancing Translational Sciences (NCATS)
